Compound activity as filed in PubChem BioAssay.
The list is not random: actives were taken first. Their share in the collection is about 3.5%.
FBW7 activator: FBW7 E3 ligase activators, primary screen, biochemical, AlphaScreen, human. F-box/WD repeat-containing protein 7 (Homo sapiens), Q969H0. AlphaScreen FBW7–phospho-cyclin E peptide binding, activator screen. AID 1259310, 2017. normalized activity (activation), % at 26.1 µM. actives 0.13% (n = 650,000); in the data active means normalized activity above about 1.9%;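 further: purified mutant Fbw7 with reduced substrate affinity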
MITF primary: MITF inhibitors, primary screen, biochemical, AlphaScreen, human; Microphthalmia-associated transcription factor (Homo sapiens), O75030; AlphaScreen MITF homodimerization, bead proximity signal; inhibition, % at 2.6 µM; actives 0.91% (n = 650,000); in the data active means inhibition above about 50%
GPR151 ag: activators of human GPR151, primary screen, cell-based, PathHunter beta-arrestin, luminescence. G-protein coupled receptor 151 (Homo sapiens), Q8TDV0. PathHunter beta-arrestin GPR151 cells. activation, % at 11.2 µM. actives 1% (n = 650,000). AID 1508602, 2020; in the data active means activation above about 4.9%
Target sequence (Q8TDV0 whole entry, looked up): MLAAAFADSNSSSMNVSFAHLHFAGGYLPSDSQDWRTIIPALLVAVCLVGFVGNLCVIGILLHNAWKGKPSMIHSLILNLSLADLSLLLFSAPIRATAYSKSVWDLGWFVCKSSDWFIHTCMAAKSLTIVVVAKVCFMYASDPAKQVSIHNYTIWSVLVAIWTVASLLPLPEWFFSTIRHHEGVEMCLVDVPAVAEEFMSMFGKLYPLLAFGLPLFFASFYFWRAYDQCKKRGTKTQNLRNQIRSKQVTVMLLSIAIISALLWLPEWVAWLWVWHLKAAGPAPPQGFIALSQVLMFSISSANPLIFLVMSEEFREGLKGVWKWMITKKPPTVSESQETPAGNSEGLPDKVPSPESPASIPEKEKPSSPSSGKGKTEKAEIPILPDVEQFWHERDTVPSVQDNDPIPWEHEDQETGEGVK
TEAD-YAP inh: TEAD-YAP interaction inhibition, primary screen, TEAD-YAP interaction inhibitor project, luminescence, HEK-TIYL cells. TEAD-Gal4/YAP UAS-luciferase luminescence. inhibition, % at 9.12 µM. AID 1259422, 2018. actives 1.4% (n = 640,000); in the data active means inhibition above about 32%
Of the large screens only hits and unclear results are named; the others gave an inactive call.

CCCOCc1cc(CN2CCN(C)CC2)c(O)c2ncccc12	MITF primary 94
CCOC(=O)c1ccc(-n2c(=S)sc3c2nc(SCC(=O)NC2CCCCC2)n2c4ccccc4nc32)cc1	none
CCN(CC)S(=O)(=O)c1cccc(C(=O)N/N=C/c2ccc(O)c(O)c2O)c1	MITF primary 61
COc1ccc(N/C=C/C(=O)c2ccccc2)cc1	TEAD-YAP inh 84
COc1ccc(C2C(C#N)=C(N)N(c3ccc(Cl)cc3)C3=C2C(=O)CCC3)cc1 (stereo not drawn)	none
c1ccc2[nH]c(CNc3ncnc4nc(N5CCN(Cc6ccc7c(c6)OCO7)CC5)[nH]c34)nc2c1	TEAD-YAP inh 54
COc1ccccc1CCN1C(=O)CCC1CCNCc1ccccc1 (stereo not drawn)	none
COC(=O)c1ccccc1NC(=O)c1cnc(N2CCN(c3ccccn3)CC2)c2ccccc12	none
CCCC(=O)Nc1ccc(OC)c(Cl)c1	none
COc1ccc(N2C(=O)[C@@H]3C[C@H]2CN3C(=O)/C=C/c2cccs2)cc1Cl	none
COc1ccc(Cl)c2sc(NC(=O)c3ccco3)nc12	FBW7 activator 2.1
O=c1oc2cc(O)ccc2cc1-c1nc(-c2cccs2)cs1	TEAD-YAP inh 77
COc1ccc(OCC(=O)Nc2nc3ccccc3[nH]2)cc1	none
COc1ccc(N(CC(=O)Nc2c(C)n(C)n(-c3ccccc3)c2=O)S(C)(=O)=O)cc1	none
Cc1ccc(S(=O)(=O)NC[C@@H]2CC3C=CC2C3)cc1 (stereo partly drawn)	none
COc1ccccc1NC(=O)Nc1n[nH]c(-c2ccccc2)n1	none
COc1ccc(NC(=O)NCc2ccncc2)cc1	none
Cc1cccc(C(=O)Nc2sccc2C#N)c1	none
O=C(O)CCCCCN1C(=O)/C(=C/c2cccc(O)c2)SC1=S	TEAD-YAP inh 44.5
COc1cccc(-n2c(SCC(=O)N3CCCC3)nc3n[nH]c(C)c3c2=N)c1	TEAD-YAP inh 43
CCOC(=O)C1=C(N)n2c(s/c(=C\c3ccc(O)cc3)c2=O)=C(C#N)C1c1ccc(O)cc1 (stereo not drawn)	none
CN(Cc1ccccc1)c1nnc(NC(=O)NCc2ccccc2)s1	TEAD-YAP inh 47
CN(C)c1ccc(C(CNC(=O)Cc2ccc(F)cc2)N2CCN(c3ccccc3)CC2)cc1 (stereo not drawn)	MITF primary 72
Cc1ccc(NC(=O)c2cc([N+](=O)[O-])cc(Cl)c2O)c(C)c1	TEAD-YAP inh 53
Cc1cccc(Nc2nnc(C(C)(C)C)c(=O)[nH]2)c1	none
O=C(CCl)N(C1CC1)C1CCS(=O)(=O)C1 (stereo not drawn)	TEAD-YAP inh 54
CC(C)n1cnc2c(NC3CCN(Cc4ccccc4)CC3)nc(Nc3cnccn3)nc21	TEAD-YAP inh 76.4
CC(=O)Nc1ccc(Nc2cc(C)nc3c(C)cc(C)cc23)cc1	none
c1ccc(-c2csc3ncnc(NCc4ccco4)c23)cc1	TEAD-YAP inh 34
CC(=O)c1ccc(C(C)(C)C)cc1NC(=O)c1ccc(Cl)cc1	none
CCOc1cccc2c1OC(c1ccc(OC)cc1)N1N=C(c3ccc(C)o3)CC21 (stereo not drawn)	none
COc1ccc(N(CC(=O)Nc2cccc(Cl)c2C)S(C)(=O)=O)cc1OC	none
Cc1ccc(C(=O)Nc2ccc(F)cc2)c(Cl)c1	TEAD-YAP inh 62
Oc1ccc(CCNc2nc(NC3CCC(O)CC3)nc3c2ncn3-c2ccsc2)cc1 (stereo not drawn)	TEAD-YAP inh 48
O=C(CSc1nc2ccccc2[nH]1)Nc1cccc([N+](=O)[O-])c1	none
CC(C)Oc1ccc(C(=O)Nc2nc(-c3ccc(F)cc3F)cs2)cc1	TEAD-YAP inh 37.6
O=C(O)c1cccc(OCc2ccccc2)c1	none
CC(=O)NC(Nc1nnc(-c2ccc(C)cc2)s1)C(Cl)(Cl)Cl (stereo not drawn)	TEAD-YAP inh 49
O=C1CC2(CCN(C(=O)C3CCCCC3)CC2)Oc2ccc(Cl)cc21	none
COc1cccc(-c2cnn3c(N4CCC[C@H]4CO)ccnc23)c1	TEAD-YAP inh 59.0
COCc1cc(CN2CCC(C)CC2)c(O)c2ncccc12	MITF primary 103.9, TEAD-YAP inh 64.9
CC(=O)c1cccc(Nc2c3c(nc4ccccc24)CCC3)c1	TEAD-YAP inh 55.8
Cc1cc(/C=C2/C(=N)N3C=CSC3=NC2=O)c(C)n1-c1ccccc1	TEAD-YAP inh 88
COC(=O)C1=C(C)NC2=C(C(=O)c3ccccc32)C1c1cc(Cl)c(OC)c(OC)c1 (stereo not drawn)	TEAD-YAP inh 61
